# Paper PMC5540273 (PLoS ONE, 2017)
# Experiments:
# Settings in all cases: concentration: 1 μM, replicates: in singlicate; n = 1
# [1] = system: MYLK
# [2] = system: MYO3A
# [3] = system: MYO3B
# [4] = system: T1, NDR1
# T1 construct: gene STK38
# [5] = system: NDR2
# [6] = system: NEK10
# [7] = system: NEK11
# [8] = system: NEK1
# [9] = system: NEK2
# [10] = system: NEK3
# [11] = system: NEK4
# [12] = system: NEK5
# [13] = system: NEK6
# [14] = system: NEK7
# [15] = system: NEK9
# [16] = system: T2, NIK
# T2 construct: gene MAP3K14
# [17] = system: T3, NIM1
# T3 construct: gene MGC42105
# [18] = system: NLK
# [19] = system: T4, OSR1
# T4 construct: gene OXSR1
# [20] = system: PAK1
# 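Also: KINOMEscan kinase panel screen.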
Structure (SMILES),%Inh [1],%Inh [2],%Inh [3],%Inh [4],%Inh [5],%Inh [6],%Inh [7],%Inh [8],%Inh [9],%Inh [10],%Inh [11],%Inh [12],%Inh [13],%Inh [14],%Inh [15],%Inh [16],%Inh [17],%Inh [18],%Inh [19],%Inh [20]
CC(C)(C)c1ccc(C(=O)Nc2cn3cc(-c4ccccc4)ccc3n2)cc1,23%,0%,0%,35%,0%,0%,0%,0%,0%,36%,0%,0%,0%,0%,0%,0%,19%,0%,0%,0%
COc1cccc(-n2cnc3c(N)ncnc32)c1 [SKF-97416],31%,8%,20%,28%,12%,18%,35%,0%,0%,21%,0%,8%,8%,0%,0%,27%,61%,0%,24%,20%
O=C(Nc1ccc2c(c1)OCO2)NC1CCN(c2ccnc(NCc3ccc(F)cc3)n2)CC1 [GSK1379859],20%,0%,0%,0%,0%,3%,8%,0%,3%,0%,23%,17%,0%,0%,11%,12%,0%,11%,3%,0%
O=C(Nc1n[nH]c2nc(-c3ccccc3)c(Br)cc12)C1CC1 [SB-708998],7%,0%,13%,18%,0%,4%,0%,0%,15%,0%,3%,2%,0%,0%,3%,31%,9%,33%,11%,10%
CCC(=O)c1c(-c2ccccc2)c2cc(Cl)ccc2c(=O)n1Cc1ccc(C(=O)O)cc1,0%,0%,3%,0%,0%,0%,0%,0%,0%,22%,0%,0%,0%,0%,0%,0%,0%,0%,0%,0%
CCCC(=O)Nc1n[nH]c2ncc(-c3cccc4ccccc34)cc12 [SB-642057],28%,0%,0%,13%,3%,100%,0%,0%,0%,28%,0%,9%,0%,0%,0%,11%,28%,24%,0%,4%
COc1cc(Nc2ccnc3ccc(C(F)(F)F)cc23)cc(OC)c1OC [GW577382],0%,12%,10%,13%,1%,10%,0%,0%,0%,3%,5%,13%,2%,3%,13%,0%,85%,73%,14%,0%
O=C(NCc1cccs1)c1cc(C(=O)c2c(Cl)cccc2Cl)c[nH]1 [GW823670],0%,0%,18%,26%,14%,0%,0%,15%,0%,20%,0%,17%,0%,0%,0%,0%,2%,0%,0%,5%
CCn1c(-c2ccoc2)nc2cnccc21 [SB-733887],11%,6%,0%,0%,0%,19%,12%,2%,0%,16%,22%,4%,5%,0%,0%,21%,11%,7%,9%,12%
Cc1ccccc1COc1cc(-n2cnc3cc(Cl)ccc32)sc1C(N)=O [GW813349],5%,0%,0%,3%,1%,0%,0%,0%,5%,13%,0%,6%,0%,4%,0%,9%,5%,0%,0%,0%
CN1C(=O)C(Nc2ccccc2)=C(c2ccccc2)C1=O [SB-300079],0%,0%,0%,39%,0%,7%,4%,0%,0%,21%,0%,0%,0%,0%,0%,32%,19%,0%,0%,0%
O=C1NC(=O)C(c2ccccc2)=C1Nc1cccc(O)c1 [SB-390534],37%,17%,21%,0%,0%,0%,16%,0%,16%,30%,13%,0%,0%,14%,0%,3%,100%,0%,0%,0%
CCC(=O)c1c(-c2ccccc2)c2cc(Cl)ccc2c(=O)n1Cc1cc(S(C)(=O)=O)n(CC(F)F)n1,0%,0%,0%,3%,0%,5%,0%,0%,0%,22%,0%,0%,0%,0%,0%,0%,0%,0%,0%,0%
Cl.NS(=O)(=O)c1cccc(Nc2cc(-c3ccc(F)cc3)n[nH]2)c1 [GW824645],0%,0%,0%,47%,5%,8%,0%,0%,0%,14%,0%,0%,0%,0%,0%,45%,3%,0%,0%,4%
Nc1n[nH]c2nnc(-c3ccccc3)c(-c3ccccc3)c12 [GW554060],16%,0%,0%,9%,10%,9%,5%,0%,0%,4%,0%,0%,0%,0%,0%,100%,28%,0%,9%,0%
Cc1ccc(-c2ccc3c(ccc4sc5c(c43)NC[C@@H](C)N=C5N(C)C)n2)cn1,0%,0%,0%,0%,0%,0%,0%,0%,0%,20%,0%,0%,0%,0%,0%,0%,0%,0%,0%,0%
COc1cc2nccc(Nc3ccc(OCc4ccc(NC(C)=O)cc4)cc3)c2cc1OC.Cl [GW440135],13%,20%,0%,0%,0%,12%,0%,0%,0%,0%,0%,0%,0%,100%,94.8%,16%,24%,10%,0%,0%
CN1C(=O)C(Nc2cc(Cl)c(O)c(Cl)c2)=C(c2ccc(Cl)cc2)C1=O [SB-404321],0%,0%,8%,0%,0%,0%,0%,0%,0%,16%,0%,7%,0%,0%,0%,30%,0%,0%,0%,0%
Cc1nnc(-c2ccc(C)c(-c3ccc(C(=O)O)cc3)c2)o1 [GW608005],5%,0%,0%,9%,0%,0%,5%,0%,19%,0%,14%,2%,0%,5%,2%,26%,13%,0%,2%,8%
Nc1n[nH]c2ncc(-c3ccccc3)cc12 [SB-517081],39%,20%,0%,27%,0%,24%,0%,0%,27%,21%,26%,9%,0%,0%,7%,0%,28%,13%,0%,7%
Fc1cccc(CSc2nnc(-c3ccc4c(c3)CCO4)o2)c1,2%,0%,0%,16%,22%,0%,0%,0%,1%,19%,20%,6%,10%,13%,12%,0%,0%,0%,3%,28%
